Screen size: about 5,500 compounds; about 2,000 (36%) were called active. Not shown: some 18% with an inconclusive outcome. Cut-off read from the data, not from the text of the source: active = normalized growth mostly below about 0.91 (no sharp cut-off); inconclusive = no clear call, values can overlap the other calls; inactive = mostly above about 0.92. Some of the results follow.
Test: chemical genetic growth profiling, strain panel (AID 1159580);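 note: tested at 20 µM; growth read once vehicle control cultures reached saturation at 30 °C; 1 = growth at the plate median or of vehicle wells; lower values mean less growth of the strain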
Details: growth OD

Measured: normalized growth

Oc1cc(O)c2c(c1)O[C@H](c1ccc(O)c(O)c1)[C@H](O)C2
inactive: S. cerevisiae deletion strains, locus YJR043C, strain POL32, hits give low values 1.07 | S. cerevisiae deletion strains, locus YJR066W, strain TOR1, hits give low values 0.94 | S. cerevisiae deletion strains, locus YKL009W, strain mrt4, hits give low values 0.972 | S. cerevisiae deletion strains, locus YKL068W, hits give low values 0.979 | S. cerevisiae deletion strains, locus YKL085W, strain MDH1 (second series), hits give low values 0.981 | S. cerevisiae deletion strains, locus YKL085W, strain MDH1, hits give low values 0.981 | S. cerevisiae deletion strains, locus YKL160W, strain elf1, hits give low values 1 | S. cerevisiae deletion strains, locus YKR001C, strain vps1, hits give low values 1 | S. cerevisiae deletion strains, locus YKR026C, strain gcn3, hits give low values 1 | S. cerevisiae deletion strains, locus YKR091W, strain srl3, hits give low values 0.999 | S. cerevisiae deletion strains, locus YLL001W, strain dnm1, hits give low values 0.994 | S. cerevisiae deletion strains, locus YLL026W, hits give low values 1.01 | S. cerevisiae deletion strains, locus YLL041C, strain sdh2, hits give low values 1.01 | S. cerevisiae deletion strains, locus YLR027C, strain aat2, hits give low values 0.996 | S. cerevisiae deletion strains, locus YLR039C, strain RIC1, hits give low values 1.08 | S. cerevisiae deletion strains, locus YLR058C, strain SHM2, hits give low values 1.01 | S. cerevisiae deletion strains, locus YLR102C, strain apc9, hits give low values 0.982 | S. cerevisiae deletion strains, locus YLR113W, strain HOG1, hits give low values 1.02 | S. cerevisiae deletion strains, locus YLR221C, strain rsa3, hits give low values 1.04 | S. cerevisiae deletion strains, locus YLR258W, strain gsy2, hits give low values 1.01 | S. cerevisiae deletion strains, locus YLR262C, strain YPT6 (second series), hits give low values 0.997 | S. cerevisiae deletion strains, locus YLR262C, strain YPT6, hits give low values 1.06 | S. cerevisiae deletion strains, locus YLR268W, strain sec22, hits give low values 0.979 | S. cerevisiae deletion strains, locus YLR320W, strain mms22, hits give low values 1.05 | S. cerevisiae deletion strains, locus YLR330W, strain CHS5, hits give low values 1.01 | S. cerevisiae deletion strains, locus YLR342W, strain FKS1 (second series), hits give low values 1.04 | S. cerevisiae deletion strains, locus YLR342W, strain FKS1, hits give low values 1.01 | S. cerevisiae deletion strains, locus YLR357W, strain rsc2, hits give low values 0.992 | S. cerevisiae deletion strains, locus YLR370C, strain arc18, hits give low values 1.01 | S. cerevisiae deletion strains, locus YLR371W, strain rom2, hits give low values 0.975 | S. cerevisiae deletion strains, locus YLR384C, strain iki3, hits give low values 0.995 | S. cerevisiae deletion strains, locus YLR418C, strain cdc73, hits give low values 1.03 | S. cerevisiae deletion strains, locus YML016C, strain PPZ1, hits give low values 0.992 | S. cerevisiae deletion strains, locus YML032C, strain rad52, hits give low values 1.01 | S. cerevisiae deletion strains, locus YML120C, strain ndi1, hits give low values 0.996 | S. cerevisiae deletion strains, locus YML124C, strain tub3, hits give low values 0.992 | S. cerevisiae deletion strains, locus YMR058W, strain fet3, hits give low values 1.02 | S. cerevisiae deletion strains, locus YMR078C, strain ctf18, hits give low values 0.977 | S. cerevisiae deletion strains, locus YMR125W, strain sto1, hits give low values 1 | S. cerevisiae deletion strains, locus YMR129W, hits give low values 1 | S. cerevisiae deletion strains, locus YMR205C, strain PFK2, hits give low values 1.03 | S. cerevisiae deletion strains, locus YMR223W, strain ubp8, hits give low values 1 | S. cerevisiae deletion strains, locus YMR231W, strain pep5, hits give low values 0.981 | S. cerevisiae deletion strains, locus YMR307W, strain GAS1, hits give low values 1.22 | S. cerevisiae deletion strains, locus YNL067W, strain RPL9B, hits give low values 0.971 | S. cerevisiae deletion strains, locus YNL071W, strain lat1, hits give low values 1.01 | S. cerevisiae deletion strains, locus YNL183C, strain NPR1, hits give low values 0.95 | S. cerevisiae deletion strains, locus YNL209W, strain ssb2, hits give low values 0.994 | S. cerevisiae deletion strains, locus YNL233W, strain BNI4, hits give low values 1.01 | S. cerevisiae deletion strains, locus YNL248C, strain rpa49, hits give low values 1 | S. cerevisiae deletion strains, locus YNL250W, strain rad50, hits give low values 0.937 | S. cerevisiae deletion strains, locus YNL271C, strain bni1, hits give low values 0.984 | S. cerevisiae deletion strains, locus YNL298W, strain CLA4, hits give low values 1.01 | S. cerevisiae deletion strains, locus YNL307C, strain MCK1, hits give low values 0.977 | S. cerevisiae deletion strains, locus YNL322C, strain KRE1 (second series), hits give low values 1.01 | S. cerevisiae deletion strains, locus YNL322C, strain KRE1, hits give low values 1.01 | S. cerevisiae deletion strains, locus YNR049C, strain mso1, hits give low values 1.01 | S. cerevisiae deletion strains, locus YNR052C, strain pop2, hits give low values 0.991 | S. cerevisiae deletion strains, locus YOL006C, strain TOP1, hits give low values 1.03 | S. cerevisiae deletion strains, locus YOL012C, strain htz1 1.18 | S. cerevisiae deletion strains, locus YOL147C, strain pex11, hits give low values 0.998 | S. cerevisiae deletion strains, locus YOR001W, strain rrp6, hits give low values 1.04 | S. cerevisiae deletion strains, locus YOR061W, strain CKA2, hits give low values 0.998 | S. cerevisiae deletion strains, locus YOR069W, strain VPS5, hits give low values 0.999 | S. cerevisiae deletion strains, locus YOR070C, strain gyp1, hits give low values 1 | S. cerevisiae deletion strains, locus YOR080W, strain dia2, hits give low values 1.01 | S. cerevisiae deletion strains, locus YOR083W, strain WHI5, hits give low values 1.01 | S. cerevisiae deletion strains, locus YOR106W, strain vam3, hits give low values 1.03 | S. cerevisiae deletion strains, locus YOR136W, strain idh2, hits give low values 0.985 | S. cerevisiae deletion strains, locus YOR144C, strain elg1, hits give low values 1.01 | S. cerevisiae deletion strains, locus YOR184W, strain ser1, hits give low values 1 | S. cerevisiae deletion strains, locus YOR231W, strain MKK1, hits give low values 0.992 | S. cerevisiae deletion strains, locus YOR265W, strain rbl2, hits give low values 1.02 | S. cerevisiae deletion strains, locus YOR270C, strain vph1, hits give low values 1.08 | S. cerevisiae deletion strains, locus YOR290C, strain snf2, hits give low values 0.99 | S. cerevisiae deletion strains, locus YOR316C, strain cot1, hits give low values 0.989 | S. cerevisiae deletion strains, locus YPL051W, strain arl3, hits give low values 1.01 | S. cerevisiae deletion strains, locus YPL078C, strain atp4, hits give low values 1.03 | S. cerevisiae deletion strains, locus YPL106C, strain sse1, hits give low values 1.01 | S. cerevisiae deletion strains, locus YPL240C, strain hsp82, hits give low values 1.01 | S. cerevisiae deletion strains, locus YPL256C, strain CLN2, hits give low values 0.98 | S. cerevisiae deletion strains, locus YPR119W, strain clb2, hits give low values 0.978 | S. cerevisiae deletion strains, locus YPR141C, strain kar3, hits give low values 0.976 | S. cerevisiae deletion strains, locus YPR163C, strain tif3, hits give low values 0.991 | S. cerevisiae deletion strains, locus YPR167C, strain met16, hits give low values 0.987 | S. cerevisiae deletion strains, strain wtn01, hits give low values 0.992 | S. cerevisiae strains, strain wild type, hits give low values 1.01

From PubChem BioAssay AID1159580 (chemical genetic matrix, 2015)
